# Compounds with a hit are over-represented: about 21% of the library has one in this group of screens.
# Pf growth 96h – Primary qHTS for delayed death inhibitors of the malarial parasite plastid, 96 hour incubation. P. falciparum luciferase reporter growth, 96 h. Potency, µM (titrated, usually from 28.7 µM), actives largely listed as inhibitors. 320,000 compounds, 6.9% hits. AID 504834, 2011
#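 P. falciparum expressing integrated firefly luciferase, in erythrocytes at 2% hematocrit, 0.05% parasitemia, incubated with compounds 96 h at 37 C, 5% CO2. Growth inhibition read as loss of luminescence; two-generation exposure targets delayed-death apicoplast inhibitors.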
# Pf growth 48h – Primary qHTS for delayed death inhibitors of the malarial parasite plastid, 48 hour incubation; P. falciparum luciferase growth in erythrocytes, 48 h; Potency, µM (titrated, usually from 28.7 µM), usual class: inhibitors; 310,000 compounds, 5.9% hits; AID 504832, 2011
#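 Parasite viability was followed by luminescence of a genomically integrated firefly luciferase. Cultures held 0.1% parasitemia at 2% hematocrit (final), incubated under 5% CO2 at 37 C.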
# Cycloheximide cs – Cycloheximide Counterscreen for Small Molecule Inhibitors of Shiga Toxin. cell reporter, cycloheximide protein synthesis inhibition counterscreen. max response, %. 300,000 compounds, 12% hits; in the data active means max response mostly above about 13%, no sharp cut-off; inactive means mostly below about 14%; further: read at 38.3 µM for the half of the compounds with a filed dose
# Shiga inhibitor – A qHTS for Small Molecule Inhibitors of Shiga Toxin. Vero cells, Shiga toxin protein synthesis inhibition reporter. inhibition, % at 38.7 µM. 290,000 compounds, 9.2% hits. AID 2315, 2010; in the data active means inhibition mostly above about 28%, no sharp cut-off; inactive means mostly below about 43%
# NS1 inh – qHTS Assay for Inhibitors of Influenza NS1 Protein Function; Potency, µM (titrated, usually from 46.1 µM); 270,000 compounds, 0.4% hits; calls by dose curve; further: actives are rising curves; nearly all actives have a fitted effect of over 50% in size
#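 Recovery from NS1-induced slow growth read by OD600 in budding yeast switched to galactose assay medium (pH 6.0, -URA) at 1:100 dilution. Compound 23 nl per well; the matching strain lacking NS1 serves as control.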
# Sm TGR block – qHTS Assay for the Inhibitors of Schistosoma Mansoni Peroxiredoxins | 360,000 compounds, 3% hits | Potency, µM (titrated, usually from 114 µM), usual class: inhibitors | Schistosoma mansoni thioredoxin glutathione reductase (TGR), Q962Y6 | purified TGR, DTNB reduction, TNB absorbance 405 nm; further: nearly all actives have a fitted effect of over 60% in size
#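 First, TGR (20 nM dispensed) and NADPH were mixed with compound. Second, a 15 min room-temperature incubation followed. Third, further NADPH and then DTNB were added to start the reaction. Finally, TNB absorbance was monitored kinetically.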
# Numbers stand for hits; . = inactive; ? = inconclusive; / = no result shown. Unless noted, the call rests on the fitted dose curve; in most records, active means well fitted curve in the direction sought with a large enough effect; inconclusive means small, poorly fitted or top-dose-only effect, or another doubt; inactive means no such curve, though single readings can be large; an effect the other way counts as inactive or inconclusive.
SMILES,Pf growth 96h,Pf growth 48h,Cycloheximide cs,Shiga inhibitor,NS1 inh,Sm TGR block
Cc1nc(C)c(C(=O)N/N=C/c2cn(C)c3ccccc23)s1,.,/,.,.,.,.
Cc1cccc(NC(=O)CCc2c(C)nn(-c3ccc(N4CCOCC4)nn3)c2C)c1,?,.,23.0,40.5,.,.
Cc1ccc(NC(=O)/C=C\C(=O)NCC(=O)O)cc1C,.,.,.,.,.,1.8µM
COC(=O)c1c(C)[nH]c(C(=O)/C=C/c2ccccc2F)c1C,.,.,28.8,62.2,.,.
CC(C)n1nnnc1-c1ccc(Cl)cc1,.,.,.,.,/,.
COc1ccc(C(=O)N2CCCC2)cc1S(=O)(=O)N1CCOCC1,.,.,.,.,.,.
COc1cc(CCC(=O)N2CCN(S(=O)(=O)c3ccc(C)c(C)c3)CC2)cc(OC)c1OC,4.7µM,?,.,.,.,.
CCCCCCSc1nsc(NC(C)=O)n1,.,.,30,59,.,.
O=C(NCCCN1CCOCC1)c1cc(Cl)ccc1Cl,.,.,.,.,.,.
Nc1c(S(=O)(=O)c2cccs2)c2nc3ccccc3nc2n1Cc1cccs1,8.3µM,?,.,.,.,.
Cc1ccc(Nc2nc(-c3ccncc3)cs2)cc1,.,.,47,119,.,.
CCN1C(=O)c2cccc3c(S(=O)(=O)N4CCCC4C(=O)O)ccc1c23 (configuration not stated),.,.,.,.,.,.
CS(=O)(=O)N1N=C(c2cccs2)CC1c1ccc(F)cc1 (configuration not stated),.,.,33,.,.,.
CC(C)(C)CN1CCN(Cc2cc3ccccc3[nH]2)CC1CCO (configuration not stated),5.2µM,.,.,.,.,.
O=C(/C=C\c1cccs1)c1c(O)ccc2ccc(=O)oc12,?,.,.,.,.,.
Cc1ccc(C)c(NC(=O)Cc2coc3cc(C)cc(C)c23)c1,/,/,/,/,/,.
Cc1cccc(N2C(=O)c3cccc4c(N(C)CCO)ccc(c34)C2=O)c1,5.9µM,?,.,.,.,.
O=C(Nc1ccc(C(F)(F)F)cc1)N1CCC(N2CCCCC2)CC1,/,/,/,/,/,.
NNc1nc2cc3c(cc2s1)OCCO3,.,.,31.9,63.8,.,.
COc1ccc(C(=O)c2nccc3cc(OC)c(OC)cc23)cc1OC,0.74µM,1.2µM,/,/,/,?
CCCCN1CC(c2nc3ccccc3n2CCCCOc2ccc(C)c(C)c2)CC1=O (configuration not stated),/,/,/,/,/,.
O=C(CCl)Nc1ccc2c(c1)OCO2,14.7µM,?,33.8,.,/,15.8µM
Cc1ccc(N(CC(=O)NC2CCCCC2)C(=O)CCC(=O)Nc2nccs2)cc1,.,?,.,.,.,.
COc1ccc2c(c1)OC[C@H]1[C@H]2N2C(=O)CN(Cc3ccco3)C(=O)[C@@]2(C)[C@H]1c1ccccc1,9.3µM,?,/,/,/,.
CC(C)(C)n1cnc2cc(NCc3ccccc3O)ccc21,?,.,48.5,65.8,.,.
SMILES,Pf growth 96h,Pf growth 48h,Cycloheximide cs,Shiga inhibitor,NS1 inh,Sm TGR block
Fc1ccc([C@@H]2Nc3ccccc3[C@@H]3C=CC[C@@H]32)cc1,/,/,/,/,/,5.6µM
Cc1nn(CC(=O)NCc2cccc3ccccc23)c(=O)c2ccccc12,.,.,.,.,.,.
COc1ccc(N2CCN(c3n[nH]c(N)n3)CC2)cc1,.,.,.,.,.,/
Cc1csc2ncc(C(=O)NCCc3ccccc3)c(=O)n12,.,.,45,48,.,.
O=C1CCCN1CCCNC(=S)Nc1ccc(Cl)cc1Cl,.,.,.,.,/,89.1µM
CCn1nnnc1SCC(=O)Nc1ccc(OC)cc1,15µM,.,.,34,.,.
Cc1cc(C(=O)CN2C(=O)NC3(CCCc4sccc43)C2=O)c(C)n1-c1ccccc1 (configuration not stated),?,?,39.2,29.1,.,.
Cc1cc(C)c(OCC(=O)OCC(=O)NC2CCC(C)CC2)c(C)c1 (configuration not stated),.,.,/,/,/,.
CC(=O)Oc1ccc(Cl)cc1/C=C/c1ccc2ccccc2n1,?,2.62µM,37.4,75.8,.,.
CCOc1ncccc1C(=O)Nc1ccc(S(=O)(=O)N2CCCC2)cc1,.,.,.,.,.,.
Cc1noc(/C=C/c2ccccc2F)c1S(=O)(=O)N1CCC(C(=O)N(C)Cc2ccco2)CC1,/,/,/,/,/,.
O=C(O)c1ccc2nc(-c3ccco3)c(-c3ccco3)nc2c1,.,.,.,.,.,0.5µM
Cn1c2ccccc2n2c(=O)c(Cl)c(-c3ccccc3)c(C#N)c12,.,.,.,.,.,.
CC(C)(C)n1nnnc1C(c1cccnc1)N1CCN(c2cccc(C(F)(F)F)c2)CC1 (configuration not stated),.,3.7µM,.,.,.,.
CC(C)C(NC(=O)c1c(F)cccc1F)C(=O)N1CCN(S(=O)(=O)c2ccc(F)cc2)CC1 (configuration not stated),?,?,/,/,/,.
CCOC(=O)c1ccc(NC(=S)NCCC2=CCCCC2)cc1,?,?,.,.,.,.
CCN(CC)C(=O)CSc1nnc(-c2ccco2)n1Cc1ccco1,.,.,.,.,.,50µM
CC(C)c1ccc(C2CC(=O)N3CN(C)CSC3=C2C#N)cc1 (configuration not stated),?,/,.,.,.,.
CC(C)C(NS(=O)(=O)c1ccc2c(c1)oc(=O)n2C)C(=O)NCCc1ccccc1 (configuration not stated),/,/,/,/,/,.
CC(=O)Nc1ccc(NC(=O)COC(=O)CCCc2c[nH]c3ccccc23)cc1,.,.,/,/,/,.
COc1ccc(-c2cc(C)no2)cc1S(=O)(=O)N1CC(C)Oc2ccccc21 (configuration not stated),/,/,/,/,/,.
O=C1C2C3C=CC(CO)(O3)C2C(=O)N1c1ccc(-c2ccccc2)cc1 (configuration not stated),.,.,23,.,.,0.5µM
Cc1cccc(N2CCN(C(=O)CS(=O)(=O)c3cccc4nsnc34)CC2C)c1 (configuration not stated),/,/,/,/,/,.
O=C(COC(=O)c1ccccc1)Nc1cccc(S(=O)(=O)NC2=NCCCCC2)c1,.,.,.,.,.,.
COc1ccc(C2C(C(=O)Nc3cccc(C)n3)c3ccccc3C(=O)N2C)cc1 (configuration not stated),3.7µM,?,.,.,.,.
NC(N)=NCc1cccc(I)c1,11µM,?,/,/,.,.
COc1ccc(S(=O)(=O)N(CC(=O)Nc2cccc(C(F)(F)F)c2)c2ccc(C)cc2)cc1,/,/,/,/,/,.

# Source: PubChem
